Assay outcomes from PubChem.
This is one part of a sample in which hits are shown more often than they occur.
CapD inh – blocks the Bacillus anthracis CapD enzyme; purified CapD enzyme, fluorescence intensity read-out; hits give low values; z-score (concentration not given with the values); hit rate 0.23% among 140,000; in the data active means z-score mostly below about -2.9, no sharp cut-off; inactive means mostly above about -1.9
An asterisk follows results filed as active.

SMILES | CapD inh
CCc1ccc(-n2c(=S)sc3c(=O)[nH]c(SCC(=O)Nc4nccs4)nc32)cc1 | 0.14
Clc1ccc(-c2nc3ncccc3n2OCc2cccc(Cl)c2)cc1 | 1.21
Cc1[nH]c2ccccc2c1CN1CCN(c2ccc(F)cc2)CC1 | 0.485
N#CC1=C(SCC(=O)Nc2ccc(Cl)c(Cl)c2)NC(=O)CC1c1cccs1 (stereo not drawn) | 0.205
CC(=O)Nc1ccc(N/C=C/C(=O)c2ccco2)cc1 | -5.83*
COc1ccc(C(=O)[C@@H]2[C@@H](c3ccc(OC)c(OC)c3)C(C#N)(C#N)[C@H]3C=Cc4ccccc4N23)cc1 | -0.06
O=[N+]([O-])c1ccc(SCCO)c2nonc12 | -3.98*
COC(=O)c1ccc(Cl)cc1NC(=O)c1ccc(F)cc1 | -0.615
COC(=O)c1cccc(-c2ccc(/C=C3\SC(=N)N(c4nccs4)C3=O)o2)c1 | 0.185
CC1(C)SC(=S)N(/N=C/c2ccco2)C1N(O)C(=O)Nc1ccc(Cl)cc1 (stereo not drawn) | -0.805
CC(=O)n1c(=O)sc2ccccc21 | -2.1
NS(=O)(=O)c1ccc(CNC(=O)CCC(=O)Nc2ccc(Br)cn2)cc1 | -0.67
C=CCN1C(=O)/C(=C\c2ccccc2O)SC1=S | -1.64
O=C(NCCN1CCN(Cc2ccccc2C(F)(F)F)CC1)Nc1ccccc1 | 0.34
CSC1=NSC2=NC(=O)/C(=C\c3ccc(-c4ccccc4)o3)C(=N)N12 | -0.655
CC(=O)SC(CC(=O)O)c1nc2ccccc2s1 (stereo not drawn) | -5.55*
CCc1c(C)[nH]c(N)nc1=S | -4.37*
CC1=NN(c2cc(S(=O)(=O)O)c3cccc(S(=O)(=O)O)c3c2)C(=O)C1 | -5.7*
CCN(c1ccccc1)c1cc(N(C)C)c2nonc2c1[N+](=O)[O-] | 0.315
O=C1NC(=S)S/C1=C\C=C\c1ccccc1 | -4.03*
Cc1onc(-c2ccccc2Cl)c1C(=O)SCC(=O)Nc1cc(C(F)(F)F)cc(C(F)(F)F)c1 | -0.265
Cc1cc(/C=C2\C(=O)NC(=O)N(c3ccc(F)cc3)C2=O)c(C)n1-c1cccc(C(=O)O)c1 | -1.62
COC(=O)c1ccc([C@@H]2Nc3c(C)cccc3[C@@H]3C=CC[C@@H]32)cc1 | 0.475
Cc1c(C)n(CC(O)CNCC2CCCO2)c2ccccc12 (stereo not drawn) | 0.275
N#C/C(N)=C(\C#N)NCc1cccc(Cl)c1 | 0.135
SMILES | CapD inh
COc1ccc(N2C(=O)CCC2(C(N)=O)c2ccccc2)cc1 (stereo not drawn) | 0.365
Cc1cccc(/C=C2\Sc3ccc(C(=O)NCCC(C)C)cc3N(C)C2=O)c1 | -0.405
CN1CCN(c2cc(N(C)CCO)c([N+](=O)[O-])c3nonc23)CC1 | -4.25*
COc1cccc(C(=O)c2sc(NC(C)C)nc2N)c1 | -4.25*
CC(C)(C)c1cc2cc(N(Cc3cccc(Cl)c3)C(=O)C(c3ccccc3)c3ccccc3)ccc2[nH]1 | -0.11
CC1CN(c2cc(=O)n(-c3ccc(Cl)cc3)c(=O)[nH]2)CC(C)O1 (stereo not drawn) | -4.1*
O=C(CN1C(=O)COc2ccccc21)Nc1ccc(Cl)cc1 | 0.06
Cc1sc(C(=O)NCCc2ccccc2)c2nc(C)n(CC(=O)NCCc3ccccc3)c(=O)c12 | -0.115
O=C(NC1CCCC1)N1CCC2(CC1)Oc1ccccc1C(=O)N2Cc1ccc(F)cc1 | 0.905
O=C(c1ccccc1)C1C(=O)c2ccccc2C1=O | -2.4
COc1ccc(-n2c(=O)cc(N3CCCC3)[nH]c2=O)cc1 | -1.39
OC(CNCc1ccc(F)cc1)c1ccccc1 (stereo not drawn) | 0.05
COc1cccc(-c2cn3c(n2)sc2cc(C(=O)NCC4CCCO4)ccc23)c1 (stereo not drawn) | 19.7
O=C1OC(c2cc([N+](=O)[O-])cc([N+](=O)[O-])c2)=N/C1=C\c1ccccc1Br | -1.09
COc1cc(/C=C2\C(=O)NC(=S)N(c3ccc(Cl)cc3)C2=O)cc([N+](=O)[O-])c1O | -2.81
O=C(NNC(=O)C1CCN(Cc2ccc(Cl)c(Cl)c2)CC1)C1CC1 | -0.435
CC(=O)Nc1nonc1N1CCCC1=O | 0.08
CCOC(=O)c1c(C)cc(C)[nH]c1=S | -4.85*
C(=N\n1cnnc1)/c1ccccc1 | 0.405
CC(Sc1nc2ccccc2s1)C(=O)O (stereo not drawn) | 0.095
Cc1ccc(N2C(=O)/C(=C\c3ccc(-c4ccccc4C(=O)O)o3)C(=O)NC2=S)cc1 | 3
N#Cc1ccc(Oc2ccccc2)cc1C#N | -0.08
Cc1nc2ccccn2c1C(=O)CSc1cccc(C(F)(F)F)c1 | -1.94
CN(Cc1ccccc1)c1ccn(-c2nc(-c3ccccc3)oc2-c2ccccc2)c(=O)n1 | 3.42
CCOC(=O)c1ccccc1S(N)(=O)=O | 0.335
SMILES | CapD inh
O=C1S/C(=C\c2ccco2)C(=O)N1c1ccccc1 | -2.41*
CSCCNC(=O)NCCNc1ccc([N+](=O)[O-])cn1 | -0.42
O=C(ON1C(=O)CCC1=O)c1ccc(Br)o1 | -5.7*
C/C(=N/O)C1C(=O)c2ccccc2C1=O | -4.33*
COC(=O)c1c(C)[nH]c(C)c1/C=C(\C#N)S(=O)(=O)c1ccc(C)cc1 | -0.66
CSc1nsc(SCC(=O)N(c2ccccc2)c2ccccc2)n1 | -0.51
O=C(ON1C(=O)CCC1=O)c1ccc(Cl)cc1Cl | -3.96*
Nc1nc(CSc2nc3ccccc3o2)nc(-c2ccccc2O)n1 | 0.175
COc1cc(Br)c(/C=N/NC(=O)CS(=O)(=O)c2ccc(C(F)(F)F)cn2)cc1OC | -1
COc1ccc(N=C2SC(C(=O)Nc3ccc(F)cc3)CC(=O)N2Cc2ccc3c(c2)OCO3)cc1 (stereo not drawn) | -0.2
CCOC(=O)c1c(-c2ccccc2)oc2c1cc(OC(=O)C(C)(C)C)c1ccccc12 | 0.635
COc1ccc2cc(C(=O)Nc3ccc(Cl)cc3)c(=Nc3ccc(C(=O)O)cc3)oc2c1 | 0.62
Fc1ccccc1C1N(Cc2ccccc2)CCN1Cc1ccccc1 | -0.3
Cc1noc(/C=C/N2CCOCC2)c1S(=O)(=O)N(C)CC(=O)NC1CCCCC1 | -5.46*
Nc1nnc(N2CCCCC2)s1 | -0.375
Cc1ccccc1NC(=O)c1sc(=S)n(-c2ccccc2C)c1N | 0.055
CCOC(=O)c1nonc1N | -0.195
O=C(C(c1ccccc1)c1ccccc1)N1CCNCC1 | 0.06
CCCCCCSc1nnc2n(-c3ccccc3)c(=O)c3c(C)c(C)sc3n12 | -0.395
N#CCCSc1nnc(-c2ccncc2)n1-c1ccccc1 | -0.055
COc1cc([N+](=O)[O-])ccc1N=Cc1nc(-c2cc(OC)c(OC)c(OC)c2)oc1O | -0.14
CC(=O)Oc1ccc(/C=C2/C(=N)N3C(=NC2=O)SN=C3SC(C)C)cc1 | -0.23
CC1(C)CC(=O)/C(=N/Nc2ccccc2)CO1 | -4.01*
Cc1ccc2c(=O)cc(-c3ccc(F)cc3)oc2c1 | -0.205
CCOC(=O)C(NC(=O)c1cccc(Cl)c1)(Nc1sc2c(c1C#N)CCC(C)C2)C(F)(F)F (stereo not drawn) | -0.33
SMILES | CapD inh
CC1(C)CC(=O)c2sc(NC(=O)c3ccc(S(=O)(=O)N4CCOCC4)cc3)nc2C1 | -1.12
CC1(C)CC(=O)C2=C(C1)OC1=C(C(=O)CC(C)(C)C1)C2c1ccc(OCc2c(F)cccc2Cl)cc1 | -0.17
Cc1ccc2scc(N3CCOCC3)c(=O)c2c1 | -4.17*
Nc1ccc(NC(=O)c2ccccc2O)cc1 | -0.835
CCOC(=O)C1CCN(C(=O)C2c3ccccc3C(=O)N3CCc4ccccc4C23)CC1 (stereo not drawn) | -0.405
O=c1c(N2CCN(c3ccccc3)CC2)csc2ccccc12 | -2.45
